Source: PubChem
SARS PLP yeast: inhibitors of SARS-CoV papain-like protease in yeast | S. cerevisiae expressing SARS-CoV PLpro, growth rescue | Potency, µM (top dose mostly 32.9 µM), without a hit: at the highest dose activity, positive = growth rescue, most hits filed as activators | actives 0.19% (n = 330,000); calls by dose curve; note: potency is the fitted concentration of half-maximal effect; 0% is about no effect; nearly all actives have a fitted effect of over 55% in size
HCV inh: blocks hepatitis C virus. Potency, µM (titrated, usually from 41.8 µM), for inactives: at the top dose activity change, negative = inhibition, actives largely listed as inhibitors. Huh7.5.1 HCVcc-Cre infection, luciferase reporter, 44 h. actives 3.4% (n = 340,000); note: potency is the fitted concentration of half-maximal effect; % is set by controls: 0 for no effect and ±100 for the full control effect
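Seed cells (1,000/well) for 4 h; treat with compound and infect with HCVcc-Cre, moi about 0.5. Incubate 44 h, then detect luciferase activity.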
Pf growth 48h: P. falciparum growth inhibition at 48 hours (one generation); actives 5.9% (n = 310,000); P. falciparum luciferase growth in erythrocytes, 48 h; Potency, µM (highest dose often 28.7 µM), for inactives: top-dose activity change, negative = inhibition, hits mostly inhibitors; note: potency is the fitted concentration of half-maximal effect; % is set by controls: 0 for no effect and ±100 for the full control effect
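Parasite viability was followed by luminescence of a genomically integrated firefly luciferase. Cultures held 0.1% parasitemia at 2% hematocrit (final), incubated under 5% CO2 at 37 C.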
Sm TGR block: blocks Schistosoma mansoni thioredoxin glutathione reductase; Potency, µM (top dose mostly 114 µM), without a hit: top-dose activity change, negative = inhibition, actives largely listed as inhibitors; Q962Y6; actives 3% (n = 360,000); purified TGR, DTNB reduction, TNB absorbance 405 nm; note: potency is the fitted concentration of half-maximal effect; % is set by controls: 0 for no effect and ±100 for the full control effect; nearly all actives have a fitted effect of over 60% in size
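Kinetic colorimetric format: TGR-catalysed, NADPH-driven DTNB reduction monitored via TNB absorbance. Enzyme dispensed at 20 nM; compound exposure 15 min at room temperature before reaction start.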
Pf growth 96h: P. falciparum growth inhibition at 96 hour, primary screen for plastid delayed-death inhibitors | P. falciparum luciferase reporter growth, 96 h | Potency, µM (highest dose often 28.7 µM), without a hit: at the top dose activity change, negative = inhibition, hits mostly inhibitors | actives 6.9% (n = 320,000) | AID 504834; note: potency is the fitted concentration of half-maximal effect; % is set by controls: 0 for no effect and ±100 for the full control effect
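Two-generation exposure (96 h) targets delayed-death phenotype. Reporter parasites carrying integrated firefly luciferase, in red cells at 2% hematocrit and 0.05% parasitemia final, kept at 37 C, 5% CO2; luminescence loss indicates inhibition.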
HCMV antiviral: human cytomegalovirus inhibition. AID 1259415. HFF cells, HCMV-luciferase reporter, 72 h; stronger effect = lower value. activity change, negative = inhibition, % at 57.5 µM. actives 4.5% (n = 410,000); in the data active = activity change below about -60%; inconclusive = no clear call, values can overlap the other calls; inactive = above about -39%; note: % is set by controls: 0 for no effect and ±100 for the full control effect
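Two compound doses tested in HFFs infected with HCMV-luciferase, MOI 1 PFU/cell, 72 h at 37C. Lysate luminescence read with OneGlo; data normalized against buffer-only and 10uM Salinomycin inhibitor controls.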
Numbers without * were called inactive; ? = inconclusive; . = no result shown; [ ] = dose if it differs, or a comment. The list is not random: actives were taken first. Their share in the collection is about 15%. Unless noted, calls come from the whole dose curve; as a rule, active = well fitted curve in the direction sought with a large enough effect; inconclusive = small, poorly fitted or top-dose-only effect, or another doubt; inactive = no such curve, though single readings can be large; an effect the other way counts as inactive or inconclusive.

SMILES	SARS PLP yeast	HCV inh	Pf growth 48h	Sm TGR block	Pf growth 96h	HCMV antiviral
CCOc1ccc(CCNC(=O)COC(=O)c2cc(OC)c(OC)c(OC)c2)cc1OCC	-1.1%	.	?	-10.9%	-26.7%	30.2
CCCCOc1ccc(C(=O)NC)cc1	0.4%	3.2%	-11.7%	-2.0%	.	-30.7
O=C(OCc1nnc(-c2ccccc2)o1)C1CC(=O)N(Cc2ccco2)C1 (configuration not stated)	1.4%	6.4%	1.9%	14.1µM*	28.5%	?
CCOc1ccc(C2=CS/C(=C(\C#N)c3nnc4n3CCCCC4)N2CC)cc1	-0.7%	?	?	-3.5%	-3.4%[5.75 µM]	-62.5*
Cc1ccc(CN2C(=O)COCc3cc(-c4cccc(CO)c4)ccc32)cc1	.	.	.	.	.	-9.7
O=CN1CCN(C(=O)CC(c2ccccc2)c2cc(Br)ccc2O)CC1 (configuration not stated)	-5.2%	7.9%	-24.4%	-10.0%	373.9%	40.8
CCOC(=O)c1c(NC(=O)CCN2C(=O)c3ccccc3C2=O)sc(C(=O)OC(C)C)c1C	-10.9%	?	1.7%	-7.3%	?	2.9
COc1ccc(OC(C)C(=O)Nc2cccc(F)c2)cc1 (configuration not stated)	0.2%	-22.0%	-5.0%	-2.3%	1.04µM*	-20.6
CCc1[nH]c(=O)[nH]c1C(C)S(=O)(=O)c1ccc(C)cc1 (configuration not stated)	-1.2%	-4.2%	-12.2%	0.282µM*	15.7%	17.9
O=C(c1ccco1)N(Cc1ccccc1)c1cccc([N+](=O)[O-])c1	-0.3%	-23.2%	?	-20.7%	6.57µM*	?
COc1ccc(N2C(=O)CC(N(CCc3ccc(OC)c(OC)c3)C(=S)Nc3ccccc3)C2=O)cc1 (configuration not stated)	-10.7%	1.5%	4.65µM*	-21.5%	?	-35.7
Cc1ccc(NS(=O)(=O)c2ccc(-n3cccn3)cc2)cc1Cl	.	.	.	6.4%	.	-33.1
CCSc1ncc(Cl)c(C(=O)N(Cc2ccc(N(C)C)cc2)Cc2ccco2)n1	.	.	.	1.8%	.	-8.0
O=C(NCc1cccc(C(F)(F)F)c1)c1ccc(=O)[nH]c1	2.3%	6.3%	10.4%	-4.3%	59.8%	91.4
COc1ccc(/C=C/C(=O)c2c(O)cc(C)oc2=O)c(OC)c1	1.9%	11.2µM*	116.5%	0.0%	21.3%	-38.5
CCOc1ccc(N(C(=O)/C=C/C(=O)Nc2cc(C)on2)C(C(=O)NC2CCCC2)c2ccccc2C)cc1 (configuration not stated)	2.1%	16.4%	?	-7.5%	?	-93.2*
CCOC(=O)C1(CC2CCCCO2)CCN(Cc2nccn2-c2ccc(OC)cc2)CC1 (configuration not stated)	1.6%	5.3%	10.4µM*	-5.8%	-11.0%	?
Cc1ccccc1C(=O)NC(CC(C)C)C(=O)Nc1ccc(F)c([N+](=O)[O-])c1 (configuration not stated)	-7.5%	20.9%	-4.0%	0.1%	?	-103.6*
COc1ccc(OC)c(-c2cc(C(=O)N/N=C(\C)c3cccnc3)c3ccccc3n2)c1	-3.2%	-11.3%	1.47µM*	-15.7%	-103.2%	-16.2
O=C(NCCc1ccc(Cl)cc1)c1ccc2c(c1)N(Cc1cccc(Cl)c1)C(=O)c1ccccc1S2(=O)=O	.	.	.	-0.3%	.	-34.6
CCOC(=O)c1[nH]c2c(c1C)C(=O)CC(c1ccc(OC)c(OC)c1)C2 (configuration not stated)	0.8%	?	?	-3.4%	41.8%	-5.8
CSc1nc2ccccc2n1Cc1c(Cl)cccc1Cl	9.6%	?	.	1.9%	11.7µM*	-39.4
COc1cc(CN(C)C(=O)C2CCN(S(=O)(=O)c3cccs3)CC2)ccc1OC(F)F	.	?	.	.	.	-9.2
COc1ccc(/C=C/C(=O)c2ccc(NC(=O)c3cccs3)cc2)cc1OC	17.0%	10µM*	?	2.3%	-12.0%	146.9
Cc1ccccc1CN1C(=O)c2ccccc2Sc2ccc(C(=O)NC3CCCCC3)cc21	.	.	.	10.7%	.	-12.5
